Laboratory results as given in PubChem BioAssay.
Activity calls are given as the source filed them.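 Rule for the calls, unless noted: active = NADPH fluorescence slope more negative than the mean of all samples by about 3 SD, 99.7% confidence; inactive = the rest.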

Key:
[1] = inhibitors of TNFa-induced NFkB p65 translocation, primary screen, imaging, HUVEC, MLSMR starter and 10KST1 sets (AID 438;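 active = inhibition above 20% together with a positive visual image hit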;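 note: compound added about 3h40 before a 20 min TNFalpha stimulation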;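 for inhibition: signal is the nuclear over cytoplasmic p65 intensity ratio per well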); settings: HUVEC TNFa-induced p65 nuclear translocation; cell count: measured here: nuclei count (cytotoxicity indicator), at 2.08 µM; inhibition: at 2 µM, stronger effect = higher value, 0% TNFa-plus-vehicle, 100% no-TNFa wells
[2] = inhibitors of mutant huntingtin aggregation, primary screen, imaging, exon1htt(103Q)mCFP cells, high-content imaging (AID 483;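 active = visual image review flags a hit and inhibition of aggregation exceeds 20%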;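 note: compound exposure lasted 3 days before fixation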;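 for nuclei count: percent of the per-plate median nuclei count of sample wells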); settings: exon1htt(103Q)mCFP cell line, aggregate imaging, at 2 µM; inhibition of aggregation: stronger effect = higher value; nuclei count: measured here: cell count, toxicity
[3] = inhibitors of E-selectin induction by TNFa, primary screen, imaging, HUVEC, immunofluorescence, MLSMR starter and 10KST1 sets (AID 487;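 active = visually confirmed hit in the image check and inhibition above 20%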;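 for inhibition: signal is fraction of cell area covered by stained E-selectin grains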;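 for nuclei count: 100% = median nuclei count of all wells on the same plate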); settings: HUVEC TNFalpha-induced E-selectin immunofluorescence imaging, at 2 µM; inhibition: stronger effect = higher value; nuclei count: measured here: cell number, toxicity
[4] = molecular target: Voltage-gated potassium channel subunit beta-2 (Rattus norvegicus) (UniProt P62483); assay: KvBeta enzyme negative modulators, primary screen, biochemical, NADPH fluorescence (AID 622;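 active = fluorescence slope higher than the sample average by over 3 SD, cut at about -0.22 in these data, passing the limit was not always enough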;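 note: slope of raw intensity against log time taken from 70 to 1610 s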); settings: recombinant KvBeta, 4-cyanobenzaldehyde reduction, at 10 µM, stronger effect = higher value
Chain of Voltage-gated potassium channel subunit beta-2 (Rattus norvegicus) (P62483 whole entry, looked up): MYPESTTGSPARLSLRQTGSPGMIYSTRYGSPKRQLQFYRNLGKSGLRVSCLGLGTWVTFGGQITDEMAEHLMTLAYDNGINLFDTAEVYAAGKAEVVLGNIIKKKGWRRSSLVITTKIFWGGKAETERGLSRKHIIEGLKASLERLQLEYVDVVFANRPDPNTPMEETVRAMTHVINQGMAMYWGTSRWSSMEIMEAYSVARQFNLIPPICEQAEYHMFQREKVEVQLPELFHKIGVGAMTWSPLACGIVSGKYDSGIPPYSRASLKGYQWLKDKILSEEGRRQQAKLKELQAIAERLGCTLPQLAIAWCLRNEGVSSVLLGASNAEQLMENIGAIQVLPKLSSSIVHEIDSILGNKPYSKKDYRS

[5] = molecular target: Voltage-gated potassium channel subunit beta-2 (Rattus norvegicus) (UniProt P62483); assay: KvBeta positive modulators, primary screen, biochemical, NADPH fluorescence (AID 623); settings: Recombinant KvBeta, NADPH fluorescence decrease slope, 10 min; at 10 µM; stronger effect = lower value;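 note: fluorescence intensity change per second fitted from 20 to 320 s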
[6] = molecular target: Alpha-2C adrenergic receptor (Homo sapiens) (UniProt P18825); assay: modulators of alpha2C/GIRK thallium flux, primary screen, cell-based, HEK293 alpha2C/GIRK1/2 (AID 624;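 active = fluorescence slope after compound addition differing from the mean of all screened samples at 99.7% confidence, in either direction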;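 note: slope of fluorescence ratio to pre-addition baseline per second over 15 to 24 s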); settings: thallium flux BTC fluorescence, at 10 µM, actives lie on both sides
Chain of Alpha-2C adrenergic receptor (Homo sapiens) (P18825 whole entry, looked up): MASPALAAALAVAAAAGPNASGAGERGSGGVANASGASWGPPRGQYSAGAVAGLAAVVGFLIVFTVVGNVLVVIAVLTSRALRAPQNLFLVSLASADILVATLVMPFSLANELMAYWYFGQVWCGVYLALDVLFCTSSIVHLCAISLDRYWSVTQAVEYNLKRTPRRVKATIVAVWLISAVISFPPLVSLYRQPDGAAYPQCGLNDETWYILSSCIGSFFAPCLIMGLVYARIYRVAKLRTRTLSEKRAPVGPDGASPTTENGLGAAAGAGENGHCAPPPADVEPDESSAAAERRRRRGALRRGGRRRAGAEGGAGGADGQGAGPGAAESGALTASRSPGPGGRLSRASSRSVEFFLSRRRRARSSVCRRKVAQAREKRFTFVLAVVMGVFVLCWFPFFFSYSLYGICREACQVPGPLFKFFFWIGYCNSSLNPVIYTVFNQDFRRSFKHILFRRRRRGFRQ

[7] = inhibitors of Sendai virus-induced IRF3 signaling, primary screen, TLR/RLR signaling modifier project, cell-based, Sendai virus stimulus, luciferase, 10K MLSCN set (AID 602276;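 active = inhibition at or above 50% at 10 µM; inactive = inhibition below 50%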;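 note: firefly luciferase from ISG56 promoter only with Renilla not read in this screen; 0% = Sendai virus plus DMSO and 100% = medium plus DMSO without virus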); settings: HEK293 RL24 IRF3 luciferase reporter, at 10 µM, stronger effect = higher value
[8] = inhibitors of poly I:C-induced TLR3 signaling, primary screen, cell-based, poly I:C stimulus, luciferase, 10K MLSCN set (AID 602277;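 active = inhibition of the reporter signal at or above 50%; inactive = inhibition below 50%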); settings: HEK293-TLR3 RL24 IRF3 luciferase reporter, at 10 µM, stronger effect = higher value

Row | SMILES | cell count [1] | inhibition [1] | inhibition of aggregation [2] | nuclei count [2] [%] | inhibition [3] | nuclei count [3] [%] | fluorescence slope [4] | NADPH fluorescence slope [5] | slope [6] | inhibition [7] | inhibition [8]
1 | O=C(NCc1ccccc1)c1cc(-c2ccco2)on1 | 445 | -0.9% (inactive) | -0.2% (inactive) | 102 | -18.9% (inactive) | 103 | -0.506 (inactive) | -3.5e-05 (inactive) | 0.00556 (inactive) | -27.8% (inactive) | -74.9% (inactive)
2 | CC(C)(C)NC(=O)Cn1c(=O)oc2ccc(Cl)cc21 | 676 | 0% (inactive) | 1.8% (inactive) | 116 | -47.1% (inactive) | 106 | -0.407 (inactive) | 6.2e-05 (inactive) | 0.00569 (inactive) | 0.919% (inactive) | 20.8% (inactive)
3 | CCCSc1nc2c(cnn2-c2ccc(Cl)cc2)c(=O)[nH]1 | 213 | -1.3% (inactive) | -9.2% (inactive) | 108 | -40.2% (inactive) | 122 | -0.609 (inactive) | -1.8e-05 (inactive) | 0.011 (inactive) | 16% (inactive) | 14.5% (inactive)
4 | COC(=O)Nc1sc2c(c1C(=O)N1CCOCC1)CCC(C)C2 (stereo not drawn) | 324 | -10.6% (inactive) | -10.8% (inactive) | 118 | 2.3% (inactive) | 75.2 | -0.409 (inactive) | 6.2e-06 (inactive) | 0.00394 (inactive) | 7.08% (inactive) | -3.14% (inactive)
5 | O=C(COc1ccc(F)cc1Br)N1CCc2ccccc21 | 414 | -7% (inactive) | 5% (inactive) | 105 | -49.2% (inactive) | 103 | -0.46 (inactive) | 9.7e-05 (inactive) | 0.0054 (inactive) | -38% (inactive) | -100% (inactive)
6 | Cc1cccc(OCCCC(=O)O)c1 | 438 | 1.4% (inactive) | -12.7% (inactive) | 101 | -57.9% (inactive) | 116 | -0.584 (inactive) | -3.6e-05 (inactive) | 0.00464 (inactive) | -5.29% (inactive) | 8.09% (inactive)
7 | COc1cc(NC(=O)c2cccs2)cc(OC)c1 | 306 | -14.2% (inactive) | 33% (inactive) | 82.6 | -201% (inactive) | 96.7 | -0.337 (inactive) | -4.5e-05 (inactive) | 0.00448 (inactive) | -38.7% (inactive) | -64.2% (inactive)
8 | CCc1c(C(=O)NCCc2ccc(OC)c(OC)c2)[nH]c(C)c1C(C)=O | 274 | 2.4% (inactive) | -21.3% (inactive) | 107 | 5.2% (inactive) | 93.4 | -0.34 (inactive) | -1.2e-05 (inactive) | 0.00669 (inactive) | 17.6% (inactive) | 16.1% (inactive)
9 | C=COCCNC(=O)Nc1ccc(Cl)c(Cl)c1 | 387 | -7% (inactive) | 4.5% (inactive) | 101 | -170% (inactive) | 119 | -0.348 (inactive) | -4.7e-05 (inactive) | 0.00498 (inactive) | -35.4% (inactive) | -41.6% (inactive)
10 | CCCCNC(=O)c1nnn(-c2ccccc2)c1N | 311 | 3.9% (inactive) | 8% (inactive) | 110 | -11.4% (inactive) | 120 | -0.568 (inactive) | 2.4e-05 (inactive) | 0.00585 (inactive) | -55.7% (inactive) | -166% (inactive)
11 | CCOc1cc(C(=O)Nc2c3c(nn2C(C)(C)C)CS(=O)C3)cc(OCC)c1OCC (stereo not drawn) | 525 | -16.3% (inactive) | -15.3% (inactive) | 109 | 16.3% (inactive) | 122 | -0.545 (inactive) | 2.6e-05 (inactive) | 0.00616 (inactive) | 6.91% (inactive) | 3.04% (inactive)
12 | CCOC(=O)CSc1nnc(Cn2c(=O)sc3ccccc32)n1C | 475 | -8.3% (inactive) | 20.2% (inactive) | 106 | -24.8% (inactive) | 114 | -0.576 (inactive) | -4.8e-05 (inactive) | 0.00614 (inactive) | 8.16% (inactive) | 33.4% (inactive)
13 | O=C(CSc1nnc(-c2ccc(Br)o2)n1Cc1ccccc1)c1ccccc1F | 336 | -5.8% (inactive) | 11.9% (inactive) | 87.1 | -35.1% (inactive) | 96.4 | -0.391 (inactive) | -4.8e-05 (inactive) | 0.00522 (inactive) | 6.04% (inactive) | 18.1% (inactive)
14 | COc1ccc(C(=O)Oc2c(CN3CCOCC3)cc(Cl)c3cccnc23)cc1OC | 601 | -2.4% (inactive) | -3.9% (inactive) | 100 | -53.1% (inactive) | 111 | -0.533 (inactive) | -2.5e-05 (inactive) | 0.00812 (inactive) | -3.08% (inactive) | 30.9% (inactive)
15 | Cc1ccc(S(=O)(=O)N2CCN(S(=O)(=O)N(C)C)CC2)cc1 | 362 | 4.3% (inactive) | -29.3% (inactive) | 101 | 8.9% (inactive) | 111 | -0.518 (inactive) | -1.8e-06 (inactive) | 0.00563 (inactive) | 12.1% (inactive) | 15.4% (inactive)
16 | Cc1ccc(NC(=O)CSc2nnc(-c3ccccn3)n2C)cc1 | 644 | 14.4% (inactive) | 6.7% (inactive) | 92.4 | 0.6% (inactive) | 111 | -0.418 (inactive) | -2.7e-05 (inactive) | 0.00462 (inactive) | 0.794% (inactive) | -5.25% (inactive)
17 | CCn1c(C)cc(=S)c2ccccc21 | 587 | -5.3% (inactive) | -16.1% (inactive) | 105 | -56.4% (inactive) | 90.4 | -0.611 (inactive) | -2.2e-05 (inactive) | 0.00608 (inactive) | 1.4% (inactive) | 12.6% (inactive)
18 | O=C(CCN1C(=O)COc2ccccc21)NCCN1CCN(c2cccc(Cl)c2)CC1 | 597 | -3.6% (inactive) | 0.2% (inactive) | 88.9 | -68.5% (inactive) | 112 | -0.602 (inactive) | -2.6e-06 (inactive) | 0.00502 (inactive) | 7.8% (inactive) | 7.33% (inactive)
19 | CCOC(=O)C1CCCN(c2c(NCc3ccco3)c(=O)c2=O)C1 (stereo not drawn) | 614 | -7.3% (inactive) | -5.7% (inactive) | 99.7 | -52.6% (inactive) | 128 | -0.531 (inactive) | -1.5e-05 (inactive) | 0.00732 (inactive) | -5.89% (inactive) | 16.5% (inactive)
20 | COc1ccc(-c2nnnn2C)cc1S(=O)(=O)NCc1ccccc1 | 579 | 0.6% (inactive) | 7.2% (inactive) | 106 | -49.3% (inactive) | 110 | -0.415 (inactive) | 5.2e-06 (inactive) | 0.00442 (inactive) | 10.3% (inactive) | 4.79% (inactive)
21 | CC(=O)Nc1ccc(S(=O)(=O)Nc2nc3ccccc3nc2N2CCCC2)cc1 | 369 | 3.2% (inactive) | 10.6% (inactive) | 106 | -42.3% (inactive) | 128 | -0.593 (inactive) | 2.1e-06 (inactive) | 0.00326 (inactive) | 20.8% (inactive) | 21.3% (inactive)
22 | Cc1ccc2nc(NC(=O)CN(C)S(=O)(=O)c3cccc4nsnc34)sc2c1 | 379 | -5.3% (inactive) | -0.2% (inactive) | 113 | -38.2% (inactive) | 101 | -0.41 (inactive) | -4.4e-05 (inactive) | 0.00524 (inactive) | 32.6% (inactive) | 25% (inactive)
23 | CCCn1cc(C(CC(=O)O)C(=O)O)c2ccccc21 (stereo not drawn) | 319 | 0.2% (inactive) | 11% (inactive) | 97.5 | -112% (inactive) | 126 | -0.399 (inactive) | -3.1e-05 (inactive) | 0.00576 (inactive) | 13.9% (inactive) | 17.2% (inactive)
24 | O=C(CSc1ncnc2c1oc1ccccc12)Nc1ccccc1C(F)(F)F | 657 | -2.9% (inactive) | -15.8% (inactive) | 69.1 | -13.2% (inactive) | 106 | -0.556 (inactive) | -5.9e-06 (inactive) | 0.00657 (inactive) | -3.61% (inactive) | 1.95% (inactive)
25 | CCCCOC(=O)c1[nH]c2c(c1C)C(=O)CC(c1cc(OC)c(OC)c(OC)c1)C2 (stereo not drawn) | 546 | -1.7% (inactive) | 18.4% (inactive) | 79.6 | -7.4% (inactive) | 104 | -0.57 (inactive) | -2.8e-05 (inactive) | 0.00591 (inactive) | 7.86% (inactive) | -20.9% (inactive)
26 | Cc1cc(NC(=O)Cc2cn3ccsc3n2)n(-c2ccccc2)n1 | 823 | -16.9% (inactive) | -16.8% (inactive) | 104 | -23.9% (inactive) | 106 | -0.308 (inactive) | -1.7e-07 (inactive) | 0.00558 (inactive) | 5.91% (inactive) | 5.15% (inactive)
27 | c1ccc(-c2cc(N3CCCCC3)ncn2)cc1 | 327 | 0.7% (inactive) | -3.9% (inactive) | 101 | -109% (inactive) | 112 | -0.485 (inactive) | -4.6e-05 (inactive) | 0.00423 (inactive) | -37.6% (inactive) | -113% (inactive)
28 | CC(C)(C)OC(=O)N1CC=C2C(C#N)=C(N)C(C#N)(C#N)C(c3cccs3)C2C1 (stereo not drawn) | 828 | 2.4% (inactive) | 16.5% (inactive) | 102 | -132% (inactive) | 106 | -0.476 (inactive) | -2.5e-05 (inactive) | 0.00419 (inactive) | 13.2% (inactive) | 8.03% (inactive)
